Results on 19 compounds are retold here after PubChem BioAssay AID1259339 (Broad Institute, 2017).

Broadly, the AC50 is the midpoint of the concentration-response curve, whichever way the signal moves.

Activity calls are given as the source filed them.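 How the source made its calls: active means fitted AC50 no higher than ten times the top tested dose (cut at about 90 µM in these data); inconclusive means flat curve with 30 to 70% signal loss, or bad fit; inactive means AC50 beyond ten times the top dose.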

The nature of this assay: AlphaLISA signal interference compounds, dose response, artefact control, biochemical, TruHit kit (AID 1259339). The settings on record: TruHit alphaLISA kit signal interference counterscreen; series mostly up to 80 µM.
In the case of `Cc1ccc(-c2nnc(-c3nc(Nc4nc5ccccc5s4)c4ccccc4n3)o2)cc1`, the AC50 entry is “inactive”.

As to `O=C(NCCCN1CCOCC1)c1cc(-c2ccco2)nc2ccccc12`, the AC50 is 27.5 µM (active).

Regarding `O=C(NC1CC1)c1cc(-c2ccco2)nc2ccccc12`, the AC50 entry is “inactive”.

Regarding `O=C(NCCc1ccco1)c1ccc(OCc2cn3ccccc3n2)cc1`, the AC50 result is “inactive”.

Take `COc1ccc(-c2nc(C)c(C(C)=O)n2O)cc1OC`: the AC50 entry was “inactive”.

Take `COCC(=O)N1CCCC2(CCN(CCN3CCCC3)C2=O)C1` (centres undefined): the AC50 result is “inactive”.

In the case of `CCOc1ccccc1NC(=O)N1CCCC(c2nccn2CCOC)C1` (centres undefined), the AC50 entry is “inactive”.

For the compound `O=C(Nc1nc(-c2ccco2)c(-c2ccco2)s1)C1CCC1`, the AC50 is 4.55 µM (active).

Consider `O=C(CN1CCOC1=O)N1CCC2(CCC(=O)N(CCCn3ccnc3)C2)CC1`, for which the AC50 entry is “inactive”.

`CN(C)c1ccc(CN2C[C@H]3CC[C@@H]2CN(C(=O)c2ccncc2)C3)cn1`: the AC50 result is “inactive”.

As for `O=C(Nc1nc(-c2nc3ccccc3s2)cs1)c1ccco1`, the AC50 result is “inactive”.

Consider `COc1ccc(NC(=O)c2nc(Nc3ccccc3)c3ccccc3n2)cc1`, for which the AC50 result is “inactive”.

Regarding `O=C(COc1cccnc1[N+](=O)[O-])c1ccc(Cl)s1`, the AC50 was 23.2 µM (active).

For the compound `CC(C)C(CC(=O)NCc1ccco1)c1ccco1` (centres undefined), the AC50 is 66.5 µM (active).

As for `O=S(=O)(c1ccccc1)N1CC2CN(Cc3ccc(O)cc3)C2C1` (centres undefined), the AC50 result is “inactive”.

Regarding `O=C(CCN1CCOCC1)c1ccc2c(c1)OCCO2`, the AC50 result was “inactive”.

Regarding `Cn1ncc2c(NNC(=O)c3cc(O)cc(O)c3)ncnc21`, the AC50 entry is “inactive”.

`Cc1cccc2nc(CSCc3ccco3)cn12`: the AC50 was 74.7 µM (active).

On to `CC1=CCC(C(=O)O)C(C(=O)NC2CCCCC2)C1` (centres undefined), for which the AC50 result is “inactive”.
